Screening data as filed in PubChem BioAssay.
The list is not random: actives were taken first. Their share in the collection is about 15%.
Pf growth 48h – Primary qHTS for delayed death inhibitors of the malarial parasite plastid, 48 hour incubation. P. falciparum luciferase growth in erythrocytes, 48 h. Potency, µM (series often up to 28.7 µM), hits mostly inhibitors. 310,000 tested, 5.9% active. AID 504832, 2011
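Parasite viability was followed by luminescence of a genomically integrated firefly luciferase. Cultures held 0.1% parasitemia at 2% hematocrit (final), incubated under 5% CO2 at 37 C.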
SARS PLpro yeast – qHTS of Yeast-based Assay for SARS-CoV PLP | 330,000 tested, 0.19% active | Potency, µM (series often up to 32.9 µM), usual class: activators | S. cerevisiae expressing SARS-CoV PLpro, growth rescue; calls by dose curve; note: nearly all actives have a fitted effect of over 55% in size
Pf growth 96h – Primary qHTS for delayed death inhibitors of the malarial parasite plastid, 96 hour incubation; P. falciparum luciferase reporter growth, 96 h; Potency, µM (highest dose often 28.7 µM), actives largely listed as inhibitors; 320,000 tested, 6.9% active
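Cell-based qHTS: luciferase-tagged P. falciparum in erythrocytes (2% hematocrit, 0.05% parasitemia final) incubated with compounds for 96 hours, 37 C, 5% CO2; luciferase detection reagent then added and luminescence measured.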
HCV inhibitor – qHTS Assay for Inhibitors of Hepatitis C Virus (HCV); Potency, µM (highest dose often 41.8 µM), most hits filed as inhibitors; Huh7.5.1 HCVcc-Cre infection, luciferase reporter, 44 h; 340,000 tested, 3.4% active
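Infectious HCVcc-Cre (~0.5 moi) was added to cells just after compound, with cells seeded 4 h earlier at 1,000 per well. Luciferase activity after 44 h culture reported infection; substrate was incubated 15 min at room temperature before reading.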
HCMV antiviral – qHTS Assay for inhibitors of the human cytomegalovirus (HCMV). HFF cells, HCMV-luciferase reporter, 72 h; active compounds read low. activity change, negative = inhibition, % at 57.5 µM. 410,000 tested, 4.5% active. AID 1259415, 2018; in the data active = activity change below about -60%; inconclusive = no clear call, values can overlap the other calls; inactive = above about -39%
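After 16 h attachment at 37C, HFF cells received test compound and HCMV-luciferase (1 PFU/cell); reporter luminescence read 72 h later, data normalized against buffer-only and known inhibitor Salinomycin.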
Sm TGR block – qHTS Assay for the Inhibitors of Schistosoma Mansoni Peroxiredoxins | Schistosoma mansoni thioredoxin glutathione reductase (TGR), Q962Y6 | Potency, µM (top dose mostly 114 µM), actives largely listed as inhibitors | 360,000 tested, 3% active | purified TGR, DTNB reduction, TNB absorbance 405 nm | AID 485364, 2010; note: nearly all actives have a fitted effect of over 60% in size
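TGR 20 nM + NADPH 100 uM (dispensed conc.), cpd preinc 15 min RT; start with NADPH (500 uM addition) then DTNB (15 mM addition). Kinetic TNB absorbance, 405 nm filter. Four-parameter Hill fit across titration.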
Large screens that a line does not name were inactive; ! = not active in a repeat. Unless noted, calls come from the whole dose curve; as a rule, active = well fitted curve in the direction sought with a large enough effect; inconclusive = small, poorly fitted or top-dose-only effect, or another doubt; inactive = no such curve, though single readings can be large; an effect the other way counts as inactive or inconclusive.

CCNC(=O)CC1C(=O)N(c2ccc(F)cc2)C(=S)N1CCc1ccncc1 (stereo not given)	Pf growth 48h 13µM, Pf growth 96h inconclusive
O=C(Nc1cccc(-c2csc(Nc3cccc(C(F)(F)F)c3)n2)c1)c1cc([N+](=O)[O-])cc(C(F)(F)F)c1	Pf growth 48h inconclusive, Pf growth 96h inconclusive, HCV inhibitor inconclusive
Cc1cccc(NC(=O)c2cc(-c3cccnc3)nc3c(C)cccc23)n1	Pf growth 96h 4.7µM, HCV inhibitor inconclusive
C#CCOCCOCCOCCNc1nc(N2CCN(C(=O)[C@H]([C@@H](C)CC)n3cc([C@@H](N)CC(C)C)nn3)CC2)nc(N2CCN(C(=O)[C@H](Cc3cc4ccccc4[nH]3)n3cc([C@@H](N)CC(C)C)nn3)CC2)n1	Pf growth 48h 10µM, Pf growth 96h 3.3µM, Sm TGR block inconclusive (no result: HCV inhibitor, HCMV antiviral)
CCOC(=O)N1CCN(C(=O)c2ccc(Cn3c(=S)[nH]c4cc5c(cc4c3=O)OCO5)cc2)CC1	Pf growth 48h 13µM, Pf growth 96h inconclusive, HCV inhibitor inconclusive
CCN(c1ccccc1)S(=O)(=O)c1nnc(NC(=O)CC(C)C)s1	Pf growth 96h inconclusive
CCN1CCN(Cc2ccc(NC(=O)c3cc(NC(=O)c4cc(C)on4)cc(OC)c3)cc2C(F)(F)F)CC1	Pf growth 48h inconclusive, Pf growth 96h 0.522µM, HCV inhibitor inconclusive
CC(=O)OC1CC2CCC1(C)C2(C)C (stereo not given)	none (no result: SARS PLpro yeast, HCV inhibitor, HCMV antiviral, Sm TGR block)
Cc1nnc(NCc2ccccc2)c2c1nnn2Cc1ccccc1Cl	none (no result: Pf growth 48h, SARS PLpro yeast, Pf growth 96h, HCV inhibitor)
CCn1c(SCc2nc3ccccc3[nH]2)nnc1-c1ccccc1OC	Pf growth 48h inconclusive, Pf growth 96h 3.7µM
COc1ccc(N(CC(=O)N2CCN(c3ccc(F)cc3)CC2)S(=O)(=O)c2c(C)noc2C)cc1	Pf growth 48h inconclusive, Pf growth 96h 1.9µM
NS(=O)(=O)c1ccc(CNC(=S)NC2CC2)cc1	Pf growth 96h 2.1µM, HCMV antiviral inconclusive
Nc1ccn([C@@H]2O[C@H](C(=O)NCc3ccc4c(c3)OCO4)[C@@H](O)[C@H]2O)c(=O)n1	none (no result: Pf growth 48h, SARS PLpro yeast, Pf growth 96h, HCV inhibitor, Sm TGR block)
CCS(=O)(=O)N1CCC(C(=O)Oc2ccccc2OC)CC1	Pf growth 96h 13µM
COC(=O)c1ccc(NC(=O)c2c(NCc3ccc(OC)c(OC)c3)sc3c2CCCC3)cc1	HCMV antiviral -67 (no result: Pf growth 48h, SARS PLpro yeast, Pf growth 96h, HCV inhibitor)
Cc1nc2cc(-c3ccc(Cl)cc3)nn2c(NCCN(C)C)c1C	Pf growth 48h inconclusive, Pf growth 96h 10µM, HCV inhibitor 18µM (no result: Sm TGR block)
COCCCNCCOc1ccc(C(C)(C)c2ccccc2)cc1	Pf growth 96h inconclusive, HCV inhibitor 10µM
COc1cccc(CN2CCN(Cc3ccon3)CC2CCO)c1 (stereo not given)	Pf growth 96h inconclusive
COc1cccc(CNC(=O)c2ccc(C)c(S(=O)(=O)N3CCOCC3)c2)c1	Pf growth 48h inconclusive, Pf growth 96h inconclusive, HCV inhibitor inconclusive
CCO[C@H]1OC(C(=O)NC2CC2)=C[C@@H](c2csc3ccccc23)[C@@H]1CCCO	Pf growth 48h inconclusive, Pf growth 96h 0.185µM
O=C(c1ccc(-c2ccc([N+](=O)[O-])cc2)o1)N1CCCCCCC1	HCV inhibitor inconclusive, Sm TGR block 20µM
N#Cc1cc2c(=O)n3ccccc3nc2n(-c2nnc(SCc3ccccc3Cl)s2)c1=O	none (no result: Pf growth 48h, SARS PLpro yeast, Pf growth 96h, HCV inhibitor)
COc1ccc(CCN(Cc2nc3ccccc3c(=O)[nH]2)C(=O)c2ccco2)cc1	Pf growth 48h inconclusive
COc1cc(NC(=O)c2cccs2)c(OC)cc1NC(=O)Cc1ccccc1	Pf growth 96h inconclusive, HCV inhibitor 35.5µM
O=C(NC1CCCc2ccccc21)c1ccccc1 (stereo not given)	HCMV antiviral inconclusive
Cc1c(NC(=O)c2cc(-n3cnnc3)ccc2Cl)cccc1-c1nc2ccccc2s1	HCV inhibitor inconclusive
CC(=O)NC(CC(=O)Nc1nc(-c2ccc(N(C)S(C)(=O)=O)cc2)cs1)c1ccccc1 (stereo not given)	Pf growth 48h inconclusive, Pf growth 96h inconclusive, HCV inhibitor 11µM
Nc1nc(N)nc(-c2ccc(Cl)c(Cl)c2)n1	HCV inhibitor inconclusive
COc1ccccc1CN(C)C(=O)c1cc(-c2cc(OC)c(OC)c(OC)c2)nc2ccccc12	Pf growth 48h inconclusive, Pf growth 96h inconclusive, HCV inhibitor inconclusive
C#CCOCCOCCOCCNc1nc(N2CCN(C(=O)[C@H]([C@@H](C)CC)n3cc(CCCCN)nn3)CC2)nc(N2CCN(C(=O)[C@H](C)n3cc(CCCN=C(N)N)nn3)CC2)n1	Pf growth 48h inconclusive
CC1CC(N(C(=O)c2ccccc2Cl)c2ccccc2)c2ccccc2N1 (stereo not given)	Pf growth 48h inconclusive, Pf growth 96h 12µM
COc1cccc(/C=C/c2nc(S(=O)(=O)c3ccccc3)c(N(C)C)o2)c1	Pf growth 48h 10.4µM, Pf growth 96h inconclusive, Sm TGR block inconclusive
